Source: PubChem BioAssay (NCATS)
Inconclusive results are not listed. Calls of active or inactive are those of the source. The call rests on the fitted dose curve; in most records, active means well fitted cell-killing curve with a large enough effect; inconclusive means small, poorly fitted or top-dose-only effect, or effect the other way; inactive means flat fitted curve, though single readings scatter.

Tests used:
Test in all cases: Primary qHTS to identify gynecologic anti-cancer compounds using libraries of approved drugs and bioactive compounds (AID 1345084); further: nearly all actives have a fitted effect of over 55% in size
[1] = system: C33A; settings: Gynecologic cancer cell panel viability, ATPlite luminescence, 48 h; series mostly up to 57.5 µM
Procedure, shortened: (§1)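 Measured: luminescence after ATPlite addition (15 min, RT). Exposure: 48 h, 37 C, 5% CO2.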

[2] = system: CASKI; settings: Gynecologic cancer cell panel viability, ATPlite luminescence, 48 h; series mostly up to 57.5 µM
Procedure, shortened: as §1

[3] = system: Es-2; settings: Gynecologic cancer cell panel viability, ATPlite luminescence, 48 h; series mostly up to 57.5 µM
Procedure, shortened: as §1

[4] = system: HeLa; settings: Gynecologic cancer cell panel viability, ATPlite luminescence, 48 h; series mostly up to 57.5 µM
Procedure, shortened: as §1

[5] = system: Hek293T; settings: Gynecologic cancer cell panel viability, ATPlite luminescence, 48 h, control line for the selectivity index; series mostly up to 57.5 µM
Procedure, shortened: as §1

[6] = system: JEG-3; settings: Gynecologic cancer cell panel viability, ATPlite luminescence, 48 h; series mostly up to 57.5 µM
Procedure, shortened: as §1

[7] = system: OV90; settings: Gynecologic cancer cell panel viability, ATPlite luminescence, 48 h; series mostly up to 57.5 µM
Procedure, shortened: as §1

[8] = system: PA-1; settings: Gynecologic cancer cell panel viability, ATPlite luminescence, 48 h; series mostly up to 57.5 µM
Procedure, shortened: as §1

[9] = system: SKOV3; settings: Gynecologic cancer cell panel viability, ATPlite luminescence, 48 h; series mostly up to 57.5 µM
Procedure, shortened: as §1
On the % scale 0 is the no-effect control and ±100 the full control effect; potency means the concentration at half of the fitted maximal effect.

CN1[C@H]2C[C@H](OC(=O)[C@H](CO)c3ccccc3)C[C@@H]1[C@@H](O)C2
inactive: Potency [1] | Potency [2] | Potency [3] | Potency [4] | Potency [5] | Potency [6] | Potency [7] | Potency [8] | Potency [9]

C=CC(C)(O)CC/C=C(\C)C(=O)O[C@H]1[C@H](O)[C@@H](CO)O[C@@H](OC(=O)[C@]23CCC(C)(C)CC2C2=CCC4[C@@]5(C)CC[C@H](O[C@@H]6O[C@H](CO[C@@H]7OC[C@H](O)[C@H](O)[C@H]7O[C@@H]7OC[C@@H](O)[C@H](O)[C@H]7O)[C@@H](O)[C@H](O)[C@H]6O)C(C)(C)C5CC[C@@]4(C)[C@]2(C)CC3)[C@@H]1OC1OC(C)C(O[C@@H]2OC[C@@H](O)[C@H](O[C@@H]3OC[C@@H](O)[C@H](O)[C@H]3O)[C@H]2O)C(O)C1O (some centres undefined)
inactive: activity change, negative = cytotoxicity [1] 2.58% [at 6.55 µM] | activity change, negative = cytotoxicity [2] -11.5% [at 6.55 µM] | activity change, negative = cytotoxicity [3] 0.692% [at 6.55 µM] | activity change, negative = cytotoxicity [4] 7.46% [at 6.55 µM] | activity change, negative = cytotoxicity [5] 2.18% [at 6.55 µM] | activity change, negative = cytotoxicity [6] -17.2% [at 6.55 µM] | activity change, negative = cytotoxicity [7] -3.63% [at 6.55 µM] | activity change, negative = cytotoxicity [8] 3.75% [at 6.55 µM] | activity change, negative = cytotoxicity [9] 0% [at 6.55 µM]

CC1=CC2/C=C(\C)CCC(O)C3OC(C)(C)OC3CC(=O)OC23C(=O)NC(CC(C)C)C3C1C (centres undefined)
inactive: Potency [1] | Potency [2] | Potency [3] | Potency [4] | Potency [5] | Potency [6] | Potency [7] | Potency [8] | Potency [9]

C[C@@](O)(COc1ccc(C#N)cc1)C(=O)Nc1ccc(C#N)c(C(F)(F)F)c1
inactive: Potency [1] | Potency [2] | Potency [3] | Potency [4] | Potency [5] | Potency [6] | Potency [7] | Potency [8] | Potency [9]

C[C@H]1C(=O)O[C@H]2[C@H](O)[C@]34C5OC(=O)[C@]3(O[C@@H]3OC(=O)[C@H](O)C34[C@H](C(C)(C)C)[C@H]5O)C12O (some centres undefined)
inactive: Potency [1] | Potency [2] | Potency [3] | Potency [4] | Potency [5] | Potency [6] | Potency [7] | Potency [8] | Potency [9]

C/C=C(\C)C(=O)OC1CC2C(C)(C)OC(=O)CC(OC(C)=O)C2(C)C2CC(OC(=O)C(C)C)C3(C)C(c4ccoc4)CC4OC43C12C (centres undefined)
inactive: Potency [1] | Potency [2] | Potency [3] | Potency [4] | Potency [5] | Potency [6] | Potency [7] | Potency [8] | Potency [9]

COC1=CC(=O)O[C@@H](/C=C/c2ccccc2)C1
inactive: Potency [1] | Potency [2] | Potency [3] | Potency [4] | Potency [5] | Potency [6] | Potency [8] | Potency [9]

CCOc1ccccc1-n1c(C(C)N2CCN(C(=O)COc3ccc(Cl)cc3)CC2)nc2ccccc2c1=O (centres undefined)
inactive: Potency [1] | Potency [2] | Potency [4] | Potency [7] | Potency [8] | Potency [9]
active: Potency [3] 3980 nM

CCc1[nH]c2ccc(OC)cc2c1CCN(C)C
inactive: Potency [1] | Potency [2] | Potency [3] | Potency [4] | Potency [5] | Potency [6] | Potency [7] | Potency [8] | Potency [9]

CC(C)(C)c1cc(C(C)(C)C)c2c(c1)C(O)(C(F)(F)F)C(=O)O2 (centres undefined)
inactive: Potency [1] | Potency [2] | Potency [3] | Potency [4] | Potency [5] | Potency [6] | Potency [7] | Potency [8] | Potency [9]

Cn1ncnc1COc1nn2c(-c3c(F)cccc3F)nnc2cc1C1CCC1
inactive: Potency [1] | Potency [2] | Potency [3] | Potency [4] | Potency [5] | Potency [6] | Potency [7] | Potency [8] | Potency [9]

CC(=O)OC1CC(O)C(C)(C)C2CC(OC(C)=O)C3(C)C(CCC4(C)C(c5ccoc5)C(=O)C5OC543)C12C (centres undefined)
inactive: Potency [1] | Potency [2] | Potency [3] | Potency [4] | Potency [5] | Potency [6] | Potency [7] | Potency [8] | Potency [9]

COC1CC(O[C@H]2CC[C@@]3(C)C(=CCC4C3C(O)[C@@H](O)[C@]3(C)[C@@H](C(C)=O)CC[C@]43O)C2)OC(C)C1OC1CC(OC)C(OC2OC(C)C(O)C(O)C2O)C(C)O1 (some centres undefined)
inactive: activity change, negative = cytotoxicity [1] -3.17% [at 11.6 µM] | activity change, negative = cytotoxicity [2] -11.2% [at 11.6 µM] | activity change, negative = cytotoxicity [3] -3.8% [at 11.6 µM] | activity change, negative = cytotoxicity [4] -11.4% [at 11.6 µM] | activity change, negative = cytotoxicity [5] -2.86% [at 11.6 µM] | activity change, negative = cytotoxicity [6] -1.29% [at 11.6 µM] | activity change, negative = cytotoxicity [7] -0.104% [at 11.6 µM] | activity change, negative = cytotoxicity [8] -3.19% [at 11.6 µM] | activity change, negative = cytotoxicity [9] -4.29% [at 11.6 µM]

C/C=C(\C)C(=O)O[C@H]1[C@H](OC(C)=O)[C@]2(CO)[C@H](O)[C@H](O)[C@]3(C)C(=CCC4[C@@]5(C)CC[C@H](O[C@@H]6O[C@H](C(=O)O)[C@@H](O)[C@H](O[C@@H]7OC[C@H](O)[C@H](O[C@@H]8OC[C@H](O)[C@H](O)[C@H]8O)[C@H]7O)[C@H]6O[C@@H]6O[C@H](CO)[C@@H](O)[C@H](O)[C@H]6O)C(C)(C)C5CC[C@]43C)[C@@H]2CC1(C)C (some centres undefined)
inactive: activity change, negative = cytotoxicity [1] 0.756% [at 6.55 µM] | activity change, negative = cytotoxicity [2] 13.6% [at 6.55 µM] | activity change, negative = cytotoxicity [3] -0.471% [at 6.55 µM] | activity change, negative = cytotoxicity [4] 10.9% [at 6.55 µM] | activity change, negative = cytotoxicity [5] -2.46% [at 6.55 µM] | activity change, negative = cytotoxicity [6] -2.67% [at 6.55 µM] | activity change, negative = cytotoxicity [7] -10.1% [at 6.55 µM] | activity change, negative = cytotoxicity [8] -1.59% [at 6.55 µM] | activity change, negative = cytotoxicity [9] 6.49% [at 6.55 µM]

CC(=O)O[C@H]1C[C@@H](OC(C)=O)C(C)(C)C2C[C@@H](O)[C@]3(C)C(CC[C@@]4(C)[C@H](C5=CC(=O)OC5O)C[C@H]5O[C@]543)[C@]21C (some centres undefined)
inactive: Potency [1] | Potency [2] | Potency [3] | Potency [4] | Potency [5] | Potency [6] | Potency [7] | Potency [8] | Potency [9]

CO[C@@H]1[C@H](O)[C@@H](O[C@@H]2C[C@H]3CC[C@@H]4C(CC[C@]5(C)[C@@H](C6=CC(=O)OC6)CC[C@]45O)[C@@]3(C)[C@H](O)C2)O[C@H](C)[C@@H]1O[C@@H]1O[C@H](CO)[C@@H](O)[C@H](O)[C@H]1O (some centres undefined)
active: Potency [1] 199 nM | Potency [2] 1260 nM | Potency [3] 398 nM | Potency [4] 562 nM | Potency [5] 398 nM | Potency [7] 2240 nM | Potency [8] 398 nM | Potency [9] 562 nM

COC(=O)C12C(=O)C(C)(O)C(=O)C1(C)C(C)=CC1C34CCC(OC3=O)C(C)(CO)C4CCC12C (centres undefined)
inactive: Potency [1] | Potency [2] | Potency [3] | Potency [4] | Potency [5] | Potency [6] | Potency [7] | Potency [8] | Potency [9]
